Results on 67 molecules are retold here after PubChem BioAssay AID686978 (National Center for Advancing Translational Sciences (NCATS), 2013).

Screen size: about 420,000 compounds; about 64,000 (15%) were called active. Another 27% or so got no clear call; they are omitted. The call rests on the fitted dose curve; in most records, active means well fitted inhibition curve with a large enough effect; inconclusive means small, poorly fitted or top-dose-only effect; inactive means flat fitted curve, though single readings scatter. The list is a sample of the results.
On the % scale 0 is the no-effect control and ±100 the full control effect; potency means the concentration at half of the fitted maximal effect.

The nature of the assay: qHTS for Inhibitors of human tyrosyl-DNA phosphodiesterase 1 (TDP1): qHTS in cells in absence of CPT. Further: nearly all actives have a fitted effect of over 55% in size. Particulars: DT40 Tdp1-/- hTDP1 cells, no CPT, ATP luminescence, 48 h; activity change, negative = growth inhibition: at 46.2 µM (top of the series). The method, boiled down:
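Chicken DT40 Tdp1-/- cells complemented with human TDP1, screened without camptothecin (DMSO vehicle only), 400 cells/well. Compounds pin-transferred, cells incubated at 37 °C for at least 48 hr. Growth read as ATP-dependent luminescence (CellTiter-Glo, 30 min at RT).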
Background: In qHTS, concentration-response curves come from the screen itself.
Regarding `O=C(NCCCn1ccnc1)/C(=C\c1ccccc1F)NC(=O)c1ccccc1`, the “activity change, negative = growth inhibition” value was -16.8% (inactive).

Regarding `CN(CC(=O)Nc1ccccc1[N+](=O)[O-])Cc1ccc(Br)cc1`, the “activity change, negative = growth inhibition” value is -15.4% (inactive).

Turning to `CCOCCc1nn2c(=O)cc(CSCC(=O)Nc3cccc(C)c3C)nc2s1`, the “activity change, negative = growth inhibition” value is -7.26% (inactive).

As to `Cc1cc(Nc2ccccc2)n(C(=O)c2ccc(N)cc2)n1`, the “activity change, negative = growth inhibition” value was -5.11% (inactive).

As to `Cc1nnc(SCC(=O)NCc2ccccc2Cl)c2nn(-c3ccccc3)c(C)c12`, the Potency was 23.1 µM (active).

With `Cc1cc(NS(=O)(=O)c2ccc(NC(=O)c3cccc(OC(F)F)c3)cc2)nc(C)n1`, the “activity change, negative = growth inhibition” value was -6.76% (inactive).

Regarding `Cc1ccc(C)c(NS(=O)(=O)c2c(C)[nH]c(C)c2C(=O)N2CCCCC2)c1`, the “activity change, negative = growth inhibition” value is -1.44% (inactive).

In the case of `c1ccc(Cc2cc[n+](Cc3ccccc3)cc2)cc1`, the Potency was 20.6 µM (active).

Turning to `COc1ccccc1C(=O)OCC(=O)Nc1cccc(S(=O)(=O)NC2=NCCCCC2)c1`, the “activity change, negative = growth inhibition” value is -28.2% (inactive).

As to `CC(=O)C[C@@H](O)CC(=O)[C@H]1OC(=O)CCCCCCc2ccccc21`, the “activity change, negative = growth inhibition” value is -9.45% (inactive).

Take `COC(=O)Cc1csc(Nc2c(C)n(C)n(-c3ccccc3)c2=O)n1`: the “activity change, negative = growth inhibition” value is 0.65% (inactive).

For the molecule `CCN(c1ccccc1)S(=O)(=O)c1ccc(NC(=O)C(C)(C)C)cc1`, the “activity change, negative = growth inhibition” value was -11.1% (inactive).

`O=C(COC(=O)c1cccc(Cl)c1)NC(=O)NCc1ccccc1`: the “activity change, negative = growth inhibition” value is 5.96% (inactive).

`Cn1c(SCc2c(F)cccc2Cl)nnc1-c1cnccn1`: the “activity change, negative = growth inhibition” value is -18.6% (inactive).

Take `CCn1c2ccccc2c2cc(NC(=O)CNC)ccc21`: the “activity change, negative = growth inhibition” value is -23.9% (inactive).

Consider `CC(C)(C)NC(=O)C(c1ccncc1)N(C(=O)CNC(=O)c1ccco1)c1ccc2c(c1)OCO2` (configuration not stated), for which the “activity change, negative = growth inhibition” value is 1.09% (inactive).

For the molecule `COc1ccccc1C(=O)c1ccccc1C(=O)c1ccccc1`, the Potency is 18.4 µM (active).

As to `O=C1Nc2ccc(Br)cc2/C1=N/N=C/C1=C(N2CCOCC2)C(=C\c2ccccc2)/CC1`, the Potency was 23.1 µM (active).

As to `COc1ccccc1CNC(=O)C1CCN(c2nc3ccccc3o2)CC1`, the “activity change, negative = growth inhibition” value was -11% (inactive).

Take `CCc1cccc(C)c1NC(=O)COC(=O)Cc1ccsc1`: the “activity change, negative = growth inhibition” value is -18.7% (inactive).

For `CCN(CC)S(=O)(=O)c1ccc2[nH]c(=O)cc(C(=O)N(C)C3CCS(=O)(=O)C3)c2c1` (configuration not stated), the “activity change, negative = growth inhibition” value is 14.9% (inactive).

As to `Cc1cc(=O)oc2cc(OC(C)C(=O)Nc3ccc(N4CCOCC4)cc3)ccc12` (configuration not stated), the “activity change, negative = growth inhibition” value was -14.8% (inactive).

Take `CS(=O)(=O)NCc1ccc(C(=O)NCc2ccccc2)cc1`: the “activity change, negative = growth inhibition” value was -11.1% (inactive).

With `O=C(NNc1nc(N2CCCC2)nc(N2CCCC2)n1)c1ccccc1`, the “activity change, negative = growth inhibition” value was 3.31% (inactive).

Turning to `COc1ccc(C(=O)N2CCCCC2c2cc(C(=O)Nc3ccc(F)c(Cl)c3)no2)cc1` (configuration not stated), the Potency was 23.1 µM (active).

For the molecule `Cn1cnnc1SCC(=O)Nc1ccc(N2CCOCC2)cc1`, the “activity change, negative = growth inhibition” value is 7.4% (inactive).

As for `COCc1cc(C)n(CC(=O)NCC2CCCO2)c(=O)c1C#N` (configuration not stated), the “activity change, negative = growth inhibition” value was 8.62% (inactive).

On to `CC(C)C(NC(=O)c1c(F)cccc1F)C(=O)NNC(=O)c1ccccc1` (configuration not stated), for which the “activity change, negative = growth inhibition” value is 11.9% (inactive).

Regarding `CC(=O)C1=CCC(c2ccccc2)N(S(=O)(=O)c2ccc(C)cc2)C1` (configuration not stated), the Potency is 23.1 µM (active).

`COc1ccc2[nH]c(=O)c(C3c4cc(OC)c(OC)cc4CCN3C(=O)c3ccco3)cc2c1` (configuration not stated): the “activity change, negative = growth inhibition” value is -28.5% (inactive).

On to `Clc1ccccc1CSc1nnc(-c2ccco2)c(-c2ccco2)n1`, for which the “activity change, negative = growth inhibition” value was -20.7% (inactive).

As to `COc1cc(/C=N/Nc2nc3ccccc3s2)ccc1O`, the Potency was 1.3 µM (active).

With `CCCSc1nsc(N)n1`, the “activity change, negative = growth inhibition” value was -9.3% (inactive).

Consider `CCc1ccc(NC(=O)c2sc3nc4c(cc3c2N)CN(CC)CC4)cc1`, for which the Potency was 18.4 µM (active).

Consider `CCCC(=O)N1c2ccc(-c3csc(N)n3)cc2CC1C` (configuration not stated), for which the “activity change, negative = growth inhibition” value was -25.1% (inactive).

Consider `COc1cccc2c(C)c(C(=O)O)[nH]c12`, for which the “activity change, negative = growth inhibition” value is -20.4% (inactive).

As to `Cc1ccccc1N1CCN(C(=O)c2cccnc2)CC1`, the “activity change, negative = growth inhibition” value is -19.2% (inactive).

For the molecule `CCCNC(=O)c1ccc(N2CCC3(CC2)CC(c2cccc(Br)c2)=NO3)c(NC(=O)c2ccco2)c1`, the Potency is 6.51 µM (active).

As to `Cc1ccc(N2CCN(C(=O)CCc3c(C)nc4c(c3C)c(=O)n(C)c(=O)n4C)CC2)c(C)c1`, the “activity change, negative = growth inhibition” value was -19.6% (inactive).

On to `CC(C)OC(=O)CN1C(=O)C(=O)c2ccccc21`, for which the Potency is 13 µM (active).

Take `COc1ccc(C(C)=O)cc1CN1C(=O)NC2(CCCCC2C)C1=O` (configuration not stated): the “activity change, negative = growth inhibition” value was 2.75% (inactive).

As to `COc1cc(/C=C/c2ccc(/C=C/c3cc(OC)c(OC)c(OC)c3)cc2)cc(OC)c1OC`, the “activity change, negative = growth inhibition” value is -25.1% (inactive).

For `Clc1ccc(Cn2ncc3c(NCc4cccnc4)ncnc32)cc1`, the Potency was 20.6 µM (active).

In the case of `CC1=C(C(=O)N2CCOCC2)CC(CC(=O)NCc2cccc3ccccc23)C(=O)N1CCC1=CCCCC1` (configuration not stated), the “activity change, negative = growth inhibition” value was -28.7% (inactive).

On to `O=S(=O)(c1ccc(Sc2nnc3ccccn23)nc1)N1CCOCC1`, for which the “activity change, negative = growth inhibition” value was -11.4% (inactive).

As to `C=CC1=C(C(=O)O)N2C(=O)[C@@H](NC(=O)/C(=N\OCC(=O)O)c3csc(N)n3)[C@H]2SC1`, the “activity change, negative = growth inhibition” value is -8.95% (inactive).

For `COCCCNC(=O)CNC(=O)c1nn(-c2ccc(OC)cc2)c(=O)c2ccccc12`, the “activity change, negative = growth inhibition” value is 2.56% (inactive).

`CC(OC(=O)c1ccc(Cl)cc1O)C(=O)NCCC1=CCCCC1` (configuration not stated): the “activity change, negative = growth inhibition” value is -14% (inactive).

In the case of `Cc1ccc(S(=O)(=O)n2nc(OC(=O)C(C)(C)C)cc2N)cc1`, the “activity change, negative = growth inhibition” value is -29.9% (inactive).

On to `CCCCOC(=O)Nc1nnc(CC(=O)NCc2ccccc2)s1`, for which the “activity change, negative = growth inhibition” value was -11.9% (inactive).

As for `N#CCCCn1c(O)c(N=NC(=O)C(O)c2ccccc2)c2ccccc21` (configuration not stated), the “activity change, negative = growth inhibition” value is 13.4% (inactive).

Regarding `CCN(CC)C(=O)CSc1nc2ccsc2c(=O)n1Cc1ccccc1Cl`, the Potency is 23.1 µM (active).

With `CCOc1cc(C(=O)Nc2ncccn2)cc(OCC)c1OCC`, the “activity change, negative = growth inhibition” value was 0.439% (inactive).

In the case of `CC(C)CC(N=C1NC(C)(C)Cc2ccccc21)C(=O)O` (configuration not stated), the “activity change, negative = growth inhibition” value was 0.347% (inactive).

Consider `CC(=O)Nc1c2c(nn1-c1ccc(C)cc1C)CS(=O)C2` (configuration not stated), for which the “activity change, negative = growth inhibition” value was -7.3% (inactive).

As for `CCOc1ccccc1NC(=O)C1=C(C)Nc2ncnn2C1c1ccc(NC(C)=O)cc1` (configuration not stated), the “activity change, negative = growth inhibition” value was -21% (inactive).

For the molecule `CCOc1ccc2nc(SC(CC)C(=O)Nc3cc(C)on3)sc2c1` (configuration not stated), the Potency is 18.4 µM (active).

Consider `Cn1c(=O)c(=O)n(C)c2cc(S(=O)(=O)NCCN3CCN(c4ccccc4F)CC3)ccc21`, for which the “activity change, negative = growth inhibition” value is -7.78% (inactive).

As to `COc1ccccc1CN(C)c1nnnn1-c1ccccc1`, the “activity change, negative = growth inhibition” value was -3.34% (inactive).

As to `CCOC(=O)C1=CCC2C(=O)N(Cc3ccccc3)C(=O)C12` (configuration not stated), the “activity change, negative = growth inhibition” value is -11.7% (inactive).

As for `CCN(CC)C(=O)CN(c1cccc([N+](=O)[O-])c1)S(=O)(=O)c1ccccc1`, the “activity change, negative = growth inhibition” value was -46.2% (inactive).

For the molecule `Cc1c(Cl)c([N+](=O)[O-])nn1CC(=O)NCC1CCCO1` (configuration not stated), the “activity change, negative = growth inhibition” value is 7.74% (inactive).

With `Cc1cc(Br)cn2c(Cc3ccccc3C(F)(F)F)c(-c3ccc(Cl)cc3)nc12`, the “activity change, negative = growth inhibition” value was -22.3% (inactive).

Consider `O=C(c1ccco1)N1CCN(c2cccc(Cl)c2)CC1`, for which the “activity change, negative = growth inhibition” value was -21.5% (inactive).

As to `CCOc1ccc(OCCSc2nc3ccccc3n2CC(=O)O)cc1`, the Potency entry was “inactive”.

`CCC(C)NC(=O)c1ccccc1NC(=O)c1ccccc1N(C)S(C)(=O)=O` (configuration not stated): the “activity change, negative = growth inhibition” value was -19.8% (inactive).

`CCCC(=O)N=c1sc2cccc(F)c2n1C`: the “activity change, negative = growth inhibition” value is -6.66% (inactive).
